Experimental data as given in PubChem BioAssay.
Results filed as inconclusive are left out. Active and inactive are the calls of the source.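 Rule for the calls, unless noted: active = cell viability at or below a set limit in both duplicate runs, the limit being the all-compound median minus 4 SD (cut at about 23% in these data, passing the limit was not always enough); inconclusive = no clear call, values can overlap the other calls; inactive = the rest.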

Columns and labels:
[1] = Her2 expression decrease, cell viability multiplex – SKBR3 breast tumor cells, AlphaScreen, ATP viability, primary screen (AID 461;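 active = Her2 level under about 52% in both replicate screens, with viability over 70% of control, limit read from the data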;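 for Her2 level: lower value means less Her2 protein in the cells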;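 for viability: percent of carrier control wells set as 100% viability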); conditions: SKBR3 Her2 protein level, 18-24 h, measured here: SKBR3 viability, ATP luminescence, at 10 µM
[2] = target: Receptor tyrosine-protein kinase erbB-2 (Homo sapiens) (UniProt P04626); test: as above; conditions: 18-24 h, at 10 µM, stronger effect = lower value
Chain of Receptor tyrosine-protein kinase erbB-2 (Homo sapiens) (P04626 whole entry, looked up): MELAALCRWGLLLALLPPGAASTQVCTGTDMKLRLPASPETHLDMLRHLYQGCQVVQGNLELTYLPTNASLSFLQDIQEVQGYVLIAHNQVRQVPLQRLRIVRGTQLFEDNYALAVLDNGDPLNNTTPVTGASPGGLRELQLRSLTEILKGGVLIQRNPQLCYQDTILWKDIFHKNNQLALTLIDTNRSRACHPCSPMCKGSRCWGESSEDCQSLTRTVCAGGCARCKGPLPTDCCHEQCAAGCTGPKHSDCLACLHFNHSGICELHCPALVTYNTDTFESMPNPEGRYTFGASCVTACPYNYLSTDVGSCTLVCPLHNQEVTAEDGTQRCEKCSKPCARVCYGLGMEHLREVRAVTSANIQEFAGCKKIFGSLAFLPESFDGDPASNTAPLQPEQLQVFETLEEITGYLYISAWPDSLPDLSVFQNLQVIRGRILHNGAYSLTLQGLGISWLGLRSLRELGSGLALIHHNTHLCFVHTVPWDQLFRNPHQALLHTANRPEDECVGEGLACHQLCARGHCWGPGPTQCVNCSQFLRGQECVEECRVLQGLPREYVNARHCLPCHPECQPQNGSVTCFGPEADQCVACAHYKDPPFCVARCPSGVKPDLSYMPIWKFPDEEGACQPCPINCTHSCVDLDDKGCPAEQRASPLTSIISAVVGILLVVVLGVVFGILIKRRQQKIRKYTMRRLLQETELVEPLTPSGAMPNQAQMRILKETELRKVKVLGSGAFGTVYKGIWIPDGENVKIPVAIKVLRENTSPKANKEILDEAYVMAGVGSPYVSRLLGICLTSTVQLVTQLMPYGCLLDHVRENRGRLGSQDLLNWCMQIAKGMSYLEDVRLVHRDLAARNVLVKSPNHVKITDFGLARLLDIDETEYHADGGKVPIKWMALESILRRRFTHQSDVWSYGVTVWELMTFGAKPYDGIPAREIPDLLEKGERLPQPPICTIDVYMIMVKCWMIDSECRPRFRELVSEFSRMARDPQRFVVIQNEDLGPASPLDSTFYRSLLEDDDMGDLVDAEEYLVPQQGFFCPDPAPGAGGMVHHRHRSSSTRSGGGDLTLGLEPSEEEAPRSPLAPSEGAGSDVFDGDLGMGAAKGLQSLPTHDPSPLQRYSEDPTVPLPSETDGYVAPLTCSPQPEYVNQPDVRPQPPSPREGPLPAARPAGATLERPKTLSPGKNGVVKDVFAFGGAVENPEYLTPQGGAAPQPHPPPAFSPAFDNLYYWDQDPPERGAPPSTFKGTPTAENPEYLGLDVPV

[3] = reduced viability of SK-BR-3 breast cancer cells – cell-based, 24 h, human, pilot screen (AID 572;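 active = viability at or below 10% of carrier control in both of two separate runs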;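 note: compound exposure lasted between 18 and 24 h rather than exactly 24 h; 100% = carrier-treated control wells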); conditions: SK-BR-3 viability, CellTiter-Glo luminescence, at 10 µM, stronger effect = lower value
[4] = H69AR cell proliferation blockers – human, duplicate replicates, primary screen (AID 580;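 active = viability at or under a set limit in both replicates, limit being median viability minus 3 SD, cut at about 48% in these data, passing the limit was not always enough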;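 note: 100% = mean luminescence of untreated wells and 0% = no signal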); conditions: H69AR lung tumor cells viability, ATP luminescence, 72 h; at 10 µM; stronger effect = lower value
[5] = MRP1 drug-resistance reversers in H69AR cells – cell-based, doxorubicin co-treatment, pilot screen (AID 601;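 active = viability loss from added drug above about 55%, and viability with drug at most 40%, in both replicates, limit read from the data, passing the limit was not always enough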); conditions: CellTiter-Glo, 72 h, at 10 µM; for differential viability (reversal): stronger effect = higher value
[6] = yeast transport mutant growth inhibition pilot in 384-well plates, post-Golgi transport modulator project (AID 636; in the data active = inhibition above about 31%); conditions: absorbance 615 nm, about 18 h, stronger effect = higher value
[7] = growth suppression of yeast trafficking mutant, preliminary HTS, modulators of trafficking downstream of Golgi apparatus project, 1536-format plate, OD 615 nm (AID 637; in the data active = inhibition above about 30%); conditions: yeast transport mutant growth, absorbance 615 nm, 18 h; stronger effect = higher value
[8] = S. cerevisiae growth inhibition in permissive medium (OD615), pilot counter-assay for S. cerevisiae lifespan shortening project, permissive growth control (AID 705;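 active = growth inhibition above 25% in both replicates, a cutoff set 3 SD above the mean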); conditions: OD615, 24 h, at 10 µM, stronger effect = higher value
[9] = S. cerevisiae growth inhibition in restrictive medium, OD615, pilot screen, restrictive growth control, yeast lifespan reduction project (AID 706;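 active = growth inhibition above a set limit, 3 SD over mean compound inhibition, in both replicates, cut at about 43% in these data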;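 note: modified DeaD lifespan yeast strain shifted to restrictive glucose medium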); conditions: OD615, 48 h, at 10 µM, stronger effect = higher value
[10] = doxorubicin toxicity protection in MRP-1 cells – H69AR cells, CellTiter-Glo, duplicate, MRP-1 activator project, pilot screen (AID 807;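 active = viability increase at or above a cutoff of the median across tested compounds plus 3 SD, cut at about 8.5% in these data, passing the limit was not always enough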;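 note: compound pretreatment 18-22 h then 72 h combined with doxorubicin; 0% = doxorubicin alone and 100% = vehicle without doxorubicin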); conditions: H69AR viability with doxorubicin, CellTiter-Glo luminescence; at 10 µM; stronger effect = higher value
[11] = viability of HCT116 without oncogenic beta-catenin – human colon tumor cells, pilot screen (AID 823); conditions: HCT116 beta-catenin knockout viability, CellTiter-Glo, 60 h; at 10 µM; stronger effect = lower value;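 note: 0% = wells killed by 20 µM Hyamine and 100% = untreated DMSO cell wells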
[12] = viability of PTEN-null HCT116 cells – cell-based, HCT116 clonal line, CellTiter-Glo, pilot screen (AID 824;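 active = viability at or below 27.92% in each of two runs, the all-compound median minus 4 SD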;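 note: 0% = 20 µM Hyamine control and 100% = vehicle cell control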); conditions: HCT116 PTEN-deleted viability, 60 h, at 10 µM, stronger effect = lower value
[13] = RAM pathway blockade in budding yeast – dse1pr::URA3 reporter, 5-FOA selection, pilot screen (AID 869;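 active = inhibition over a set limit, the all-compound mean plus 3 SD, in both replicate runs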;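 note: 0% = DMSO wells with no growth and 100% = 10 µM 1-NA-PP1 with full growth; RAM network block rescues cells from 5-FOA so hits raise OD615 growth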); conditions: S. cerevisiae dse1pr::URA3 5-FOA growth, OD615, 2 d; at 10 µM; stronger effect = higher value; strain carries analog-sensitive mutant Cbk1 kinase
[14] = RAM signaling pathway blockade in yeast – S. cerevisiae, Pdr1DBD-CYC8 efflux-inhibited sensitized strain, primary screen (AID 1298;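 active = RAM network inhibition above 8.4% in each of two replicates, 3 SD over the compound average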;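 note: 0% = DMSO untreated cells without growth and 100% = 10 µM 1-NA-PP1 full growth; higher means more yeast growth rescued from 5-FOA killing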); conditions: S. cerevisiae cbk1-as DSE1-URA3 strain, 5-FOA growth OD615, 2 d; at 50 µM; stronger effect = higher value
[15] = HUVEC growth inhibition – cell-based, human, primary screen (AID 575;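 active = viability at or below 30% in both replicate assays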;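 note: 100% = median of untreated cell wells with 0.1% DMSO on each plate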); conditions: HUVEC proliferation, CellTiter-Glo luminescence, 72 h; at 10 µM; stronger effect = lower value
[16] = H69AR cells + 2 uM doxorubicin, measured here: viability with 2 uM doxorubicin, stronger effect = lower value
[17] = H69AR cells, compound alone cytotoxicity

Cc1ccc2nc(NC(=O)Cn3cc4c(n3)CCCCC4)sc2c1
93%: viability [5, 17]
inactive: Her2 level [2] 106% | viability [3] 91.5% | viability [4] 93% | differential viability (reversal) ([5]; H69AR cells + 2 uM doxorubicin) -3.56% | inhibition [6] 0.51% | inhibition [7] -4.67% | growth inhibition [8] -4.68% | growth inhibition [9] 10.6% | viability increase [10] -3.78% | viability [11] 98.2% | viability [12] 97% | inhibition [13] 2.76% | RAM network inhibition [14] 3.93%
91.5%: viability [1]
96.6%: viability [5, 16]

Cc1ccccc1Cn1nc(C)c(NC(=O)c2noc3c2CCc2ccccc2-3)c1C
inactive: Her2 level [2] 61% | viability [3] 126% | viability [4] 98.4% | differential viability (reversal) ([5]; H69AR cells + 2 uM doxorubicin) 14% | inhibition [6] 5.77% | inhibition [7] -2.17% | growth inhibition [8] -6.68% | growth inhibition [9] 1.82% | viability [11] 79.5% | viability [12] 85.2% | inhibition [13] 1.23% | RAM network inhibition [14] 6.54%
126%: viability [1]
active: viability increase [10] 10.6%
84.4%: viability [5, 16]
98.4%: viability [5, 17]

Cc1ccc(C(=O)Nc2c(C(=O)N3CCOCC3)cnn2-c2ccccc2)cc1
75.3%: viability [5, 16]
inactive: viability [3] 103% | viability [15] 94.5% | viability [4] 91.8% | differential viability (reversal) ([5]; H69AR cells + 2 uM doxorubicin) 16.5% | inhibition [6] -4.27% | inhibition [7] -2.91% | growth inhibition [8] -7.86% | growth inhibition [9] -9.73% | viability increase [10] -1.89% | viability [11] 103% | viability [12] 102% | inhibition [13] 0.475% | RAM network inhibition [14] -1.3%
91.8%: viability [5, 17]

COC(=O)c1ccc(NC(=O)C2C3CCC(C3)C2C(=O)O)cc1 (configuration not stated)
inactive: viability [3] 96% | viability [15] 113% | viability [4] 90.4% | differential viability (reversal) ([5]; H69AR cells + 2 uM doxorubicin) 0.415% | inhibition [6] 2.13% | inhibition [7] 6.55% | growth inhibition [8] 10.2% | growth inhibition [9] 1.67% | viability increase [10] -2.31% | viability [11] 93.7% | viability [12] 93.6% | inhibition [13] 1.04% | RAM network inhibition [14] 1.43%
90.4%: viability [5, 17]
90%: viability [5, 16]

C/C=C/CSc1nc2c(c(=O)[nH]c(=O)n2C)n1Cc1ccc(C)cc1
102%: viability [1]
35.5%: viability [5, 17]
active: viability [4] 35.5%
58.2%: viability [5, 16]
inactive: Her2 level [2] 98.5% | viability [3] 102% | differential viability (reversal) ([5]; H69AR cells + 2 uM doxorubicin) -22.7% | inhibition [6] -1.6% | inhibition [7] -0.49% | growth inhibition [8] 0.005% | growth inhibition [9] 1.29% | viability increase [10] -4.39% | viability [11] 84.4% | viability [12] 69.3% | inhibition [13] 1.98% | RAM network inhibition [14] 2.77%

CC1=C(C(=O)OC2CCCCCC2)C(c2ccc(C)o2)C2=C(CCCC2=O)N1 (configuration not stated)
inactive: viability [3] 124% | viability [15] 102% | viability [4] 97.2% | differential viability (reversal) ([5]; H69AR cells + 2 uM doxorubicin) -3.5% | inhibition [6] -1.49% | inhibition [7] 2.38% | growth inhibition [8] -11.2% | growth inhibition [9] -22.5% | viability increase [10] -2% | viability [11] 70.8% | viability [12] 78.8% | inhibition [13] 1.77% | RAM network inhibition [14] 1.63%
97.2%: viability [5, 17]
101%: viability [5, 16]

Cc1cc(=O)oc2c1ccc1oc(/C(=N/O)c3ccccc3)c(C)c12
84%: viability [1]
74.5%: viability [5, 17]
91.7%: viability [5, 16]
inactive: Her2 level [2] 112% | viability [3] 84% | viability [4] 74.5% | differential viability (reversal) ([5]; H69AR cells + 2 uM doxorubicin) -17.2% | inhibition [6] 8.46% | inhibition [7] 17.2% | growth inhibition [8] -11% | growth inhibition [9] 10.6% | viability increase [10] 5.23% | viability [11] 80.8% | viability [12] 65.4% | inhibition [13] 0.035% | RAM network inhibition [14] 9.44%

CCOc1ccc(N(CC(=O)Nc2cccc(OC)c2)S(=O)(=O)c2c(C)noc2C)cc1
91.5%: viability [1]
59.6%: viability [5, 17]
76.3%: viability [5, 16]
inactive: Her2 level [2] 95% | viability [3] 91.5% | viability [15] 72.4% | differential viability (reversal) ([5]; H69AR cells + 2 uM doxorubicin) -16.7% | inhibition [6] -4.4% | inhibition [7] -7.38% | growth inhibition [8] -11.5% | growth inhibition [9] 3.05% | viability increase [10] -4.75% | viability [11] 71.8% | viability [12] 70.9% | inhibition [13] -0.41% | RAM network inhibition [14] 4.24%

Cc1ccccc1-c1nc(CN2CCC(C(=O)NC3CCN(Cc4ccccc4)CC3)CC2)c(C)o1
inactive: Her2 level [2] 77.5% | viability [3] 91% | viability [4] 86.3% | differential viability (reversal) ([5]; H69AR cells + 2 uM doxorubicin) 7.26% | inhibition [6] -5.87% | inhibition [7] 3% | growth inhibition [8] -8.2% | growth inhibition [9] -3.5% | viability increase [10] -7.96% | inhibition [13] 1.26% | RAM network inhibition [14] 1.75%
79%: viability [5, 16]
91%: viability [1]
86.3%: viability [5, 17]
active: viability [11] 6.4% | viability [12] 9.9%

Cc1ccc(C)c(N2CCN(CCCNC(=O)Cn3cc4c(n3)CCC(C)C4)CC2)c1 (configuration not stated)
active: viability [4] 26.6% | viability [11] 1.61% | viability [12] 2.81%
46.9%: viability [5, 16]
90.5%: viability [1]
inactive: Her2 level [2] 78% | viability [3] 90.5% | differential viability (reversal) ([5]; H69AR cells + 2 uM doxorubicin) -20.3% | inhibition [6] -1.54% | inhibition [7] -2.83% | growth inhibition [8] 6.12% | growth inhibition [9] 10.4% | viability increase [10] -6.04% | inhibition [13] 1.44% | RAM network inhibition [14] 0.11%
26.6%: viability [5, 17]
